Screening results deposited in PubChem by Sanford-Burnham Center for Chemical Genomics.
CRFBP-R2 block = blocks CRF-induced signaling of the CRF-BP/CRF-R2 complex; actives 0.59% (n = 350,000); HEK293 CRF-R2/CRF-BP, CRF-induced calcium fluorescence; inhibition, % at 11.8 µM;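 active = inhibition of the ligand-induced calcium signal above about 50% at the single tested concentration, limit read from the data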
hiPSC survival = enhancers of human iPSC single-cell survival; hiPSC single-cell survival, ATPlite luminescence; 100% = ROCK inhibitor wells, 0% = DMSO; survival enhancement, % at 20 µM; actives 0.044% (n = 360,000); AID 602274; in the data active = survival enhancement above about 18%;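 also: cells exposed to compounds for 16 hours before the ATP read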
H9c2 protect = myocardial damage modulation in H9c2 cells; H9c2 cardiomyocytes, H2O2 injury protection, ATPLite, 2 h; protection from H2O2 cell death, % at 20 µM; actives 0.63% (n = 360,000); AID 588492;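 active = compounds giving at least 50% protection of heart cells from peroxide-induced death in the single-dose screen, raw or plate-pattern-corrected value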;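 also: 0% = DMSO wells with peroxide and 100% = DMSO wells without peroxide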
TAG inh = reduces triacylglycerol accumulation in H9c2 cells. Nile Red lipid (TAG) fluorescence; cells loaded with 200 µM oleic acid. inhibition, % at 12.5 µM. actives 0.66% (n = 230,000);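 active = pattern-corrected inhibition of lipid staining of at least 50% with the nuclear-stain viability signal not falling by more than 50%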;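 also: 0% = DMSO wells and 100% = triacsin C control wells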
SKN-1 inh = blocks SKN-1 activity in C. elegans. C. elegans VP596 Pgst-4::GFP/RFP ratio, acrylamide-induced, 24 h. actives 0.49% (n = 360,000). inhibition, % at 21.8 µM;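 active = interference check ratio from 0.5 to 1.5 plus GFP to RFP signal ratio inhibition reaching or exceeding a fixed threshold, cut at about 30% in these data, passing the limit was not always enough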
CRFBP-R2 agonist = agonists of human CRF-binding protein/CRF-R2 receptor complex | actives 0.46% (n = 350,000) | AID 588473 | activation, % at 13.2 µM | HEK293 CRF-R2/CRF-BP, calcium dye fluorescence (FLIPR); percent of saturating CRF peptide response;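 active = activation of at least 50%, plus an integration ratio under a set limit after plate pattern correction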;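 also: plate controls were neutral control wells without compound for no effect and CRF at EC100 for full effect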
* marks the source's active call; other numbers are inactive results; x = no result given; ! = repeats disagree. An excerpt weighted towards active compounds, which were near 2.5% of everything screened.

SMILES	CRFBP-R2 block	hiPSC survival	H9c2 protect	TAG inh	SKN-1 inh	CRFBP-R2 agonist
COc1ccc(CNCc2cc3c(C(C)(C)C)nn(-c4ccccc4)c3[nH]c2=O)cc1	-23.1	-3.1	18.0	x	-5.9	-0.3
CC(O)(c1cccnc1)c1nc(-c2ccc(F)c(Cl)c2)cs1 (stereo unspecified)	x	-1.5	-8.1	-12.1	29.9	x
Nc1ccc(O)cc1C(=O)OCC(=O)C12CC3CC(CC(C3)C1)C2	6.1	2.2	-6.9	6.9	44.7*	-1.2
C[C@@H]1CN([C@@H](C)CO)C(=O)CCCn2cc(nn2)CO[C@H]1CN(C)S(=O)(=O)c1cccc(C#N)c1	2.9	-2.5	4.7	-3.5	-1.4	-0.8
COc1ccccc1C1C(C(=O)c2sc(C)nc2C)=C(O)C(=O)N1CCN1CCOCC1 (stereo unspecified)	94.3*	-0.7	-1.7	-4.5	-13.9	-1.6
Cc1cc(C)cc(N=Cc2[nH]c3ccc(Br)c(Cl)c3c2O)c1	-151.0	-0.6	-13.5	x	1.7	197.0*
CCOC(=O)c1c(C)[nH]c(C)c1C(=O)CSc1nc2ccccc2n1CCC#N	-14.0	1.7	18.8	x	2.9	0.3
Cc1nn(Cc2c(Cl)cccc2Cl)c(C)c1NC(=O)c1cn(-c2ccccc2)nc1-c1ccccc1	28.8	3.6	-14.3	50.4*	12.0	0.8
CCCc1cc(-c2nc(-c3ccc(Cl)cc3)cs2)ccn1	20.5	4.2	-2.1	x	55.5*	2.9
CCCC[C@@H]1Cc2[nH][nH]c(=O)c2[C@H](c2ccc3ccccc3c2)O1	x	0.5	x	x	2.8	x
CCn1c(C)c(C)c2cc(C(=O)N3CCCC3)ccc21	3.5	1.2	-2.1	x	58.1	-0.6
Cc1ccc(-c2nc3c(C)cc(Br)cn3c2Cc2ccsc2)cc1	x	0.0	0.9	x	28.5	x
COC(=O)[C@H]1C[C@H](OC(=O)Nc2c(C)noc2C)[C@@]2(O)CN(S(=O)(=O)c3ccc(C)cc3)CC2[C@H]1C(=O)OC (stereo partly specified)	8.9	3.8	6.0	1.1	-3.9	-0.3
CC(=O)c1cccc(Nc2nc3ccccc3n3cnnc23)c1	115.7*	-0.4	67.0*	x	0.3	-1.1
COc1cc(OC)cc(-c2sc3ccc(OC)cc3c2C#CCO)c1	-8.2	2.3	-7.0	-50.5	17.9	-1.1
Cc1cc2ncn(/N=C/c3ccc([N+](=O)[O-])o3)c2cc1C	-48.3	-0.6	-2.8	x	-2.2	5.7
CC(C)CC(=O)N1CC=CC[C@@H](c2ccc(Cl)cc2)N(Cc2ccc(Cl)cc2)C(=O)[C@@H]1Cc1ccccc1	-63.4	-2.9	-2.5	45.7	7.1	11.1
COc1cccc(CNC(C)C(=O)Nc2ccc3c(c2)OCCO3)c1 (stereo unspecified)	6.7	0.1	-1.6	10.0	-7.8	-1.4
COc1ccc(CC(=O)Oc2ccc(Br)cc2F)cc1S(=O)(=O)N1CCOCC1	8.6	-0.4	-4.6	10.1	18.0	1.5
O=c1c2c([nH]n1-c1ccccc1)C[C@@H](C1CCCCC1)O[C@H]2c1ccc(F)cc1	x	-0.9	x	x	1.2	x
Cc1c(C(=O)NCc2nnc(-c3ccccc3)o2)oc2c(F)cccc12	-1.5	0.1	-4.9	-9.4	-5.3	-5.1
C/C(=N/NC(=O)c1cccs1)c1cccc(NC(=O)C2CC2)c1	-20.7	-3.8	58.0*	-0.3	-3.3	-1.0
CCOC(=O)c1sc(NC(=O)c2cccc(S(=O)(=O)N3CCN(C)CC3)c2)cc1C	66.9*	-2.8	1.1	11.6	-16.5	-2.1
N#Cc1c(-c2ccccc2)cc(-c2ccccc2)nc1SCC(=O)NCC(=O)O	-12.6	-0.8	14.7	12.3	11.8	71.8*
c1ccc2c(c1)CCN(c1nc3ccccc3n3cnnc13)C2	-3.8	5.9	58.5*	12.3	-6.7	-0.6
SMILES	CRFBP-R2 block	hiPSC survival	H9c2 protect	TAG inh	SKN-1 inh	CRFBP-R2 agonist
O=C(OCc1ccccc1)c1c(-c2ccccc2)oc2c1C(OCCO)CCC2 (stereo unspecified)	x	-1.1	x	x	22.3	x
CCOC(=O)c1cc2c(=O)n3ccccc3nc2n(Cc2ccco2)c1=NC(=O)c1cccnc1	18.2	2.3	84.7*	13.8	-5.7	9.2
C1CCN(c2nc3nonc3nc2N2CCCC2)C1	15.0	22.3*	-2.4	1.7	-10.5	-1.5
c1cc2c(cc1C1CCCCC1)c1c3n2CCCNC3CCC1 (stereo unspecified)	-12.7	-5.6	-28.6	76.8*	6.8	-1.4
O=C(CSc1nnc(NC(=O)c2ccco2)s1)Nc1ccccc1	-10.9	0.0	-5.4	12.0	-4.8	-1.8
COc1ccc(-c2cc(NC(C)=O)c3ncc(-c4cccc(C(C)=O)c4)n3c2)cc1OC	x	-1.1	110.7*	3.9	23.2	x
Nc1nn(-c2ccccc2)c(N)c1N=Nc1ccc2c(c1)OCO2	-1.6	-2.8	-8.5	x	10.4	-1.1
O=C(CSc1nnc(COc2ccc(Cl)cc2)o1)NC1CC2CCC1C2 (stereo unspecified)	19.2	1.2	-3.0	x	38.5*	-0.9
O=C(c1ccc([N+](=O)[O-])s1)N1CCN(c2ccc(C(F)(F)F)cn2)CC1	23.6	-0.3	-12.1	x	13.7	-0.6
COc1ccc(CCn2c(=N)c(C(=O)NCCN3CCOCC3)cc3c(=O)n4cccc(C)c4nc32)cc1OC	13.8	-0.5	61.3*	x	2.9	-0.6
COc1ccccc1Cc1c(-c2ccc(C#N)cc2)nc2c3ccccc3ccn12	x	2.0	5.4	x	6.3	x
CCC(C)NCCCCOc1ccc(Cl)cc1C (stereo unspecified)	-27.2	-0.7	7.8	0.6	8.7	-1.3
N#CC1C(=O)NC(c2ccccc2)=CC1c1ccccc1 (stereo unspecified)	19.4	1.1	0.8	6.1	10.3	-1.6
Cc1cnc(C(=O)Nc2nnc(SCc3c(Cl)cccc3Cl)s2)cn1	-5.4	-1.4	54.5*	-5.1	9.2	-2.1
COc1ccccc1NC(=O)c1ccccc1Nc1ccccc1	4.7	-0.5	-9.2	x	20.3	2.2
Cc1c(NC(=O)c2cc(-n3cnnc3)ccc2Cl)cccc1-c1nc2ccccc2s1	4.0	-2.5	-14.5	x	3.9	-0.5
O=C(COC(=O)Cc1n[nH]c(=O)c2ccccc12)Nc1c(Br)cc([N+](=O)[O-])cc1Br	3.1	0.4	97.4*	0.8	8.0	0.5
O=C(Cc1ccc(Br)cc1)Nc1ccc2[nH]ncc2c1	-23.9	24.9*	1.9	-10.2	13.4	-2.5
Cc1cc(C(F)(F)F)n2ncc(-c3ccc(F)cc3)c2n1	-2.1	-4.1	-2.6	13.3	39.5*	0.9
CCC(=O)NC(=S)Nc1ccccc1OC	15.8	-1.2	0.1	-15.3	-4.3	2.1
CCOC(=O)c1cnc(Nc2nc3ccccc3o2)nc1CSc1nnc(C)s1	5.9	1.0	60.0*	-12.9	-0.9	-0.4
CC1=C(C(=O)NCc2ccccn2)C2(CCC(C)CC2)OC1=O (stereo unspecified)	65.9*	-0.4	6.3	-2.3	-15.8	0.7
